Measured values as given in paper PMC4081100, “A DNA-binding-site landscape and regulatory network analysis for NAC transcription factors in Arabidopsis thaliana”.

Assays:
Assay in all cases: universal protein binding microarray (PBM); transcription factors of Arabidopsis thaliana; high values mean tight binding
GST-ANAC092(1-176) = biological target: T1, GST-ANAC092(1-176) (Arabidopsis thaliana, UniProt Q9FKA0 1-176); conditions: protein: recombinant; tags: GST; chain copies: 2; dsDNA, one strand shown
T1 sequence: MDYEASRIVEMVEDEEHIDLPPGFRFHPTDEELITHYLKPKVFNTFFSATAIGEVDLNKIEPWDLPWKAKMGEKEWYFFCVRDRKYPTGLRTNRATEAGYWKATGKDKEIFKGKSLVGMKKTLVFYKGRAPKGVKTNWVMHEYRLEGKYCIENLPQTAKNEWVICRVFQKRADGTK
Summary of the method: (§1)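 For zinc-finger proteins, zinc acetate was added while GST-tagged NAC-domain, full-length or DNA-binding-domain proteins were induced in cells. Purification used glutathione–Sepharose 4B, and quantification used A280 or anti-GST western blot. Custom all-10-mer Agilent 4 × 180K arrays, made double-stranded by primer extension, each received a protein at 200 to 500 nM final in duplicate. Scoring covered gapped and ungapped 8-mers, with binding given as the normalised enrichment score (E-score).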

GST-ATAF1 NAC domain = biological target: T2, GST-ATAF1 NAC domain (Arabidopsis thaliana, UniProt Q39013 7-158); conditions: protein: recombinant; tags: GST; chain copies: 2; dsDNA, one strand shown
T2 sequence: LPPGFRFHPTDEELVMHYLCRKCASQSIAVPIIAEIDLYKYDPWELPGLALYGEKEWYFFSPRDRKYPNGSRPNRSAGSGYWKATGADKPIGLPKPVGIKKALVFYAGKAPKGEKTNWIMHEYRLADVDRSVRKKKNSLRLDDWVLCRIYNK
Summary of the method: as §1

[1] = biological target: T3, GST-ANAC092(1-285) full length (Arabidopsis thaliana, UniProt Q9FKA0 1-285); conditions: protein: recombinant; tags: GST; chain copies: 2; dsDNA, one strand shown
T3 sequence: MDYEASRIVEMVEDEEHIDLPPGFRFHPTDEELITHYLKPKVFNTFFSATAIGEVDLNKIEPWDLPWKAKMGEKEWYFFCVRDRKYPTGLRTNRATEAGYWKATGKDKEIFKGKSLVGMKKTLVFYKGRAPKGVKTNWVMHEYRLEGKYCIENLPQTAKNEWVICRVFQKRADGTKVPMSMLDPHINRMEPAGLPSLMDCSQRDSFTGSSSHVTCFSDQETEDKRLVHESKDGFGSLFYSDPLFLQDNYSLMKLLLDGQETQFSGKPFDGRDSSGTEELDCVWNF
Summary of the method: as §1

GST-NAP(1-166) = biological target: T4, GST-NAP(1-166) (Arabidopsis thaliana, UniProt O49255 1-166); conditions: protein: recombinant; tags: GST; chain copies: 2; dsDNA, one strand shown
T4 sequence: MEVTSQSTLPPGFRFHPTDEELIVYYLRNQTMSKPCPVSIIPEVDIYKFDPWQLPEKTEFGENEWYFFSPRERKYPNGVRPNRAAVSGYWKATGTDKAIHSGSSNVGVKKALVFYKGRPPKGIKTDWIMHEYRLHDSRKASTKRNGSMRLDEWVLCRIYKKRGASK
Summary of the method: as §1

GST-NST2(1-184) = biological target: T5, GST-NST2(1-184) (Arabidopsis thaliana, UniProt Q9M274 1-184); conditions: protein: recombinant; tags: GST; chain copies: 2; dsDNA, one strand shown
T5 sequence: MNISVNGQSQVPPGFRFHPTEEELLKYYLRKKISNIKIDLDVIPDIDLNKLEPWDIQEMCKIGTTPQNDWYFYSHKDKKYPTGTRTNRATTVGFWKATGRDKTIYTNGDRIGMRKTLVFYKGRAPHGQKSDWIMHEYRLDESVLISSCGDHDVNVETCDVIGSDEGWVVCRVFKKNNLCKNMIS
Summary of the method: as §1

GST-SND1(1-203) = biological target: T6, GST-SND1(1-203) (Arabidopsis thaliana, UniProt Q9LPI7 1-203); conditions: protein: recombinant; tags: GST; chain copies: 2; dsDNA, one strand shown
T6 sequence: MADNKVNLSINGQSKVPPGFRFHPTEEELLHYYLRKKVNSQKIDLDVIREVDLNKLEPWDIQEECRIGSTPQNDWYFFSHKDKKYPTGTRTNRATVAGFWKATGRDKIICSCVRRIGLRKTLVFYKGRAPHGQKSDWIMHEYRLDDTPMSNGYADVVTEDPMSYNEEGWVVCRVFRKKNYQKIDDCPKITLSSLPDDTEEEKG
Summary of the method: as §1

GST-VND7 NAC domain = biological target: T7, GST-VND7 NAC domain (Arabidopsis thaliana, UniProt Q9C8W9 9-158); conditions: protein: recombinant; tags: GST; chain copies: 2; dsDNA, one strand shown
T7 sequence: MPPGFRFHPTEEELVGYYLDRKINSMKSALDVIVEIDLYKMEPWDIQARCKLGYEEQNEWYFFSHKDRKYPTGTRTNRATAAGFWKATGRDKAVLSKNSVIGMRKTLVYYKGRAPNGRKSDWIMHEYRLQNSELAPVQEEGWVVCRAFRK
Summary of the method: as §1

GST-NTL6(1-168) = GST-NTL6(1-168) (Arabidopsis thaliana, UniProt Q9SCK6 1-168); conditions: protein: recombinant; tags: GST; chain copies: 2; dsDNA, one strand shown
Summary of the method: as §1

GST-ANAC019 NAC domain = biological target: T8, GST-ANAC019 NAC domain (Arabidopsis thaliana, UniProt Q9C932 14-162); conditions: protein: recombinant; tags: GST; chain copies: 2; dsDNA, one strand shown
T8 sequence: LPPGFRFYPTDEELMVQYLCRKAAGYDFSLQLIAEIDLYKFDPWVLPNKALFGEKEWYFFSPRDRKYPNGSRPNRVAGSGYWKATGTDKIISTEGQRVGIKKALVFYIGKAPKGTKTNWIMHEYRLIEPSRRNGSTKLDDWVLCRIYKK
Summary of the method: as §1

GST-ANAC055(1-171) = biological target: T9, GST-ANAC055(1-171) (Arabidopsis thaliana, UniProt Q9LDY8 1-171); conditions: protein: recombinant; tags: GST; chain copies: 2; dsDNA, one strand shown
T9 sequence: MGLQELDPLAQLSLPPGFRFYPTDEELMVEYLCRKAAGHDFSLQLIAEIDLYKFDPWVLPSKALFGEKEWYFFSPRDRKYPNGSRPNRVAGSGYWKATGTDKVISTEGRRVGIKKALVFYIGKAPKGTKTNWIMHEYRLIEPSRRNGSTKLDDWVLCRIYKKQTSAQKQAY
Summary of the method: as §1

GST-NTL8 NAC domain = biological target: T10, GST-NTL8 NAC domain (Arabidopsis thaliana, UniProt Q9XIN7 14-156); conditions: protein: recombinant; tags: GST; chain copies: 2; dsDNA, one strand shown
T10 sequence: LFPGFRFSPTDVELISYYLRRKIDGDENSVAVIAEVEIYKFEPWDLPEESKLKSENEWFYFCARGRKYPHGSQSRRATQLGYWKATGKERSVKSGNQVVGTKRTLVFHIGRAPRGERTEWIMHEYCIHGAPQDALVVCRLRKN
Summary of the method: as §1

GST-WRKY1(266-371) = GST-WRKY1(266-371) (Arabidopsis thaliana, UniProt Q9SI37 266-371); conditions: protein: recombinant; tags: GST; dsDNA, one strand shown
Summary of the method: as §1

GST-WRKY1(266-371), sequence (Q9SI37 266-371): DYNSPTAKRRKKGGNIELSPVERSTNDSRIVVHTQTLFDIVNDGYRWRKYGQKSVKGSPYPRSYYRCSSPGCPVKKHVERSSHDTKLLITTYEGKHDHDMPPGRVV
GST-NTL6(1-168), sequence (Q9SCK6 1-168): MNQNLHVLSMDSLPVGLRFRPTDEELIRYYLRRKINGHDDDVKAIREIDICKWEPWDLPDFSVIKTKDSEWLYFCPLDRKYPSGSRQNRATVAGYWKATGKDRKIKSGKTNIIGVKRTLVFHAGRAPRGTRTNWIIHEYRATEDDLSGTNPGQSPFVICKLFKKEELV

Row | Sequence | binding signal (GST-ANAC092(1-176)) | binding signal (GST-ATAF1 NAC domain) | binding signal [1] | binding signal (GST-NAP(1-166)) | binding signal (GST-NST2(1-184)) | binding signal (GST-SND1(1-203)) | binding signal (GST-VND7 NAC domain) | binding signal (GST-NTL6(1-168)) | binding signal (GST-ANAC019 NAC domain) | binding signal (GST-ANAC055(1-171)) | binding signal (GST-NTL8 NAC domain) | binding signal (GST-WRKY1(266-371))
1 | ATCGCGTA | 0.261 E-score | 0.165 E-score | 0.404 E-score | 0.149 E-score | 0.211 E-score | 0.442 E-score | 0.104 E-score |  |  |  |  | 
2 | CCCCGCCC | 0.325 E-score | 0.262 E-score | 0.343 E-score | 0.0894 E-score | 0.297 E-score | 0.378 E-score | 0.273 E-score | 0.319 E-score | 0.329 E-score | 0.178 E-score | 0.372 E-score | 
3 | ACCCCGCC | 0.271 E-score | 0.253 E-score | 0.264 E-score | 0.1 E-score | 0.213 E-score | 0.32 E-score | 0.241 E-score | 0.182 E-score | 0.295 E-score | 0.123 E-score | 0.284 E-score | 
4 | TCGCGTAA | 0.283 E-score | 0.141 E-score | 0.385 E-score |  | 0.259 E-score | 0.459 E-score | 0.14 E-score | 0.0668 E-score |  | 0.0885 E-score |  | 
5 | CACGCTAA | 0.453 E-score |  | 0.471 E-score |  | 0.224 E-score | 0.415 E-score | 0.112 E-score | 0.0834 E-score | 0.226 E-score |  |  | 
6 | AAACCCTC |  |  |  | 0.0744 E-score |  | 0.101 E-score | 0.1 E-score | 0.141 E-score | 0.0591 E-score | 0.134 E-score | 0.414 E-score | 
7 | AGGGTAAA | 0.1 E-score |  | 0.0699 E-score | 0.0883 E-score | 0.14 E-score | 0.153 E-score | 0.108 E-score | 0.0852 E-score |  | 0.0614 E-score | 0.429 E-score | 
8 | GAAGAAAC | 0.203 E-score | 0.194 E-score | 0.0911 E-score |  | 0.197 E-score | 0.126 E-score | 0.0868 E-score | 0.295 E-score | 0.123 E-score | 0.168 E-score | 0.423 E-score | 
9 | TGAAGGAA | 0.108 E-score | 0.0713 E-score | 0.0772 E-score |  | 0.197 E-score | 0.342 E-score | 0.0645 E-score | 0.379 E-score | 0.0877 E-score | 0.0856 E-score | 0.469 E-score | 
10 | ACCTTTCC | 0.188 E-score |  | 0.0538 E-score |  | 0.0986 E-score | 0.143 E-score | 0.0596 E-score | 0.196 E-score |  | 0.0893 E-score | 0.431 E-score | 
11 | GGCGTAAC | 0.21 E-score | 0.0594 E-score | 0.277 E-score | 0.0618 E-score | 0.129 E-score | 0.421 E-score | 0.0835 E-score |  |  |  |  | 
12 | AAGTCAGT |  |  |  |  |  | 0.0862 E-score |  |  |  |  |  | 0.411 E-score
13 | CTAGCGTA | 0.262 E-score |  | 0.398 E-score | 0.0722 E-score | 0.168 E-score | 0.45 E-score | 0.118 E-score |  |  | 0.0674 E-score |  | 
14 | GAAGGGAA | 0.091 E-score |  |  |  | 0.0954 E-score | 0.112 E-score | 0.0803 E-score | 0.227 E-score | 0.101 E-score |  | 0.44 E-score | 
15 | CGAAGCAA | 0.243 E-score |  | 0.271 E-score |  | 0.208 E-score | 0.427 E-score | 0.169 E-score | 0.325 E-score |  |  | 0.339 E-score | 
16 | TGACTTAA |  | 0.107 E-score | 0.102 E-score |  | 0.183 E-score | 0.249 E-score | 0.089 E-score | 0.342 E-score |  |  |  | 0.427 E-score
17 | AAGAAACC | 0.246 E-score | 0.177 E-score | 0.311 E-score |  | 0.265 E-score | 0.216 E-score | 0.139 E-score | 0.261 E-score | 0.0937 E-score | 0.135 E-score | 0.435 E-score | 
18 | CTTTCCTC | 0.0932 E-score |  |  |  |  | 0.147 E-score | 0.0728 E-score | 0.104 E-score | 0.0599 E-score | 0.0748 E-score | 0.453 E-score | 
19 | CTTGCTTC | 0.288 E-score |  | 0.368 E-score |  | 0.204 E-score | 0.403 E-score | 0.0829 E-score | 0.295 E-score | 0.0507 E-score |  | 0.303 E-score | 
20 | AAGCACGC | 0.32 E-score | 0.121 E-score | 0.407 E-score | 0.0699 E-score | 0.0521 E-score | 0.21 E-score | 0.0817 E-score |  | 0.127 E-score |  |  | 
21 | ACGTTGAC |  |  | 0.144 E-score | 0.0955 E-score |  | 0.127 E-score |  |  |  |  |  | 0.489 E-score
22 | AAGGGTCA |  |  |  |  |  | 0.0922 E-score |  | 0.0797 E-score |  |  |  | 0.409 E-score
23 | CTTAAGGA |  |  |  |  | 0.0872 E-score | 0.265 E-score |  | 0.401 E-score |  |  | 0.179 E-score | 0.07 E-score
24 | TAGGGAAA | 0.106 E-score | 0.088 E-score | 0.115 E-score |  |  | 0.0953 E-score |  | 0.177 E-score | 0.0861 E-score |  | 0.438 E-score | 
